Measurements published in PubChem BioAssay (NCI).
The panel holds about 79,000 compounds, 15% with a hit somewhere; the sample as a whole holds those more often. Calls of active or inactive are those of the source. Rule as the data show it: active = growth inhibition above about 70%; inactive = the rest.

Assay: NCI Yeast Anticancer Drug Screen. Data for the mlh1 strain (AID 171);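 also: 0% = growth of vehicle-treated control cultures of the same strain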
Conditions: S. cerevisiae mlh1 strain growth inhibition; at 1.2 µM; hits give high values
How it was run: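 Test agents were incubated with yeast bearing a defined DNA damage repair or cell cycle control alteration; values are growth inhibition normalised to vehicle-treated cultures.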
For `COc1ccc2nc3cccc([N+](=O)[O-])c3c(NCCNCCN(C)C)c2c1`, the growth inhibition was -4% (inactive). In the case of `Cc1cccc(/C=N/NC(=S)NC2CCCCC2)n1`, the growth inhibition is reported as -6% (inactive). With `COC(=O)C(=O)c1c(-c2ccc(Cl)c(Cl)c2)[nH]c2[nH]n(-c3ccccc3)c(=O)c2c1=O` the growth inhibition was -2% (inactive). In the case of `c1ccc([P+](CCN2Cc3ccccc3C2)(c2ccccc2)c2ccccc2)cc1`, the growth inhibition is reported as -39% (inactive). With `Cc1cc(C)c2[s+]snc2c1` the growth inhibition was 1% (inactive). In the case of `CC(C)(Br)C(=O)/C=C/c1ccccc1`, the growth inhibition is reported as 0% (inactive). For `Cc1ccc(S(=O)(=O)NC(=O)C2C(=O)CC3(CCCCC3)CC2=O)cc1`, the growth inhibition was -2% (inactive). For `NC(=S)N1N=C2c3ccccc3CC[C@H]2[C@@H]1c1ccc(Cl)cc1`, the growth inhibition was 2% (inactive). With `O=[N+]([O-])/C=C/c1cc2ccc3ccccc3c2[nH]1` the growth inhibition was 25% (inactive). With `O=C1C(=C2CCCC2)CCC1CN1CCCCC1` (configuration not stated) the growth inhibition was 0% (inactive). With `OC(CC(O)(C(F)(F)F)C(F)(F)F)c1ccc(C(O)CC(O)(C(F)(F)F)C(F)(F)F)cc1` (configuration not stated) the growth inhibition was 19% (inactive). For `COc1cc2c(cc1OC)[C@@H](Nc1ccc(C#N)cc1)C1COC(=O)[C@@H]1C2c1cc(OC)c(O)c(OC)c1` (some centres not stated), the growth inhibition was -3% (inactive). In the case of `O=c1cccccc1[O-].O=c1cccccc1[O-].O=c1cccccc1[O-].[Eu+3]`, the growth inhibition is reported as -4% (inactive). In the case of `O=C1c2ccccc2C(=O)c2sc(Nc3ccccc3Cl)nc21`, the growth inhibition is reported as -30% (inactive). With `NC(CCCCCCCCCCCCC(N)C(=O)c1ccccc1)C(=O)c1ccccc1` (configuration not stated) the growth inhibition was -4% (inactive). For `CC1=C(C)C(=O)C2=C(OCCO2)C1=O`, the growth inhibition was -4% (inactive). In the case of `c1ccc(-c2cc(C3CO3)c3ccccc3n2)cc1` (configuration not stated), the growth inhibition is reported as -1% (inactive). For `S=C1C(=Nc2ccccc2)N(c2ccccc2)/C(=N\c2ccccn2)N1c1ccccc1`, the growth inhibition was -5% (inactive). With `CCC(OC(C)=O)C1CC(C(C)C)CCC1C` (configuration not stated) the growth inhibition was 0% (inactive). For `CC(C)=CCc1c2c(c(O)c3c(=O)c(-c4ccc(O)c(O)c4)coc13)C=CC(C)(C)O2`, the growth inhibition was 5% (inactive). With `O=C(NC(N1CCN(c2cc3c(cc2F)c(=O)c(C(=O)O)cn3C2CC2)CC1)(C(F)(F)F)C(F)(F)F)c1ccccc1` the growth inhibition was -4% (inactive). For `Fc1cc(F)c(F)c(S)c1F`, the growth inhibition was -34% (inactive). For `COc1ccc2cc3c4cc5c(cc4cc[n+]3cc2c1OC)OCO5`, the growth inhibition was 12% (inactive). For `CCCCCCCCNCCCCCCCC`, the growth inhibition was 6% (inactive). With `Nc1cc(Cl)ccc1Nc1ccccc1` the growth inhibition was -85% (inactive). In the case of `O=C(/C(=C/c1ccc(O)cc1)c1ccccc1)c1ccccc1`, the growth inhibition is reported as 6% (inactive). In the case of `O=Cc1ccccc1C=O`, the growth inhibition is reported as -6% (inactive). With `C1=CCN([B-](c2ccccc2)[C+]2CCCCC2)C=C1` the growth inhibition was -1% (inactive). In the case of `CC/C(=C(\c1ccccc1)c1ccc(OCC[N+](C)(C)C)cc1)c1ccccc1`, the growth inhibition is reported as -7% (inactive). With `O=S(=O)(c1cccc(C(F)(F)F)c1)N1c2ccccc2-n2cccc2C1c1cccnc1` (configuration not stated) the growth inhibition was -43% (inactive). For `Nc1ccc2c(c1)C(=O)c1c(F)cccc1-2`, the growth inhibition was 7% (inactive). In the case of `CN(C)/C(=N/C(=S)Nc1ccccc1)SCc1ccccc1`, the growth inhibition is reported as -2% (inactive). For `CCN(CC)C(=S)N/N=C(\C)c1ccccc1O`, the growth inhibition was 11% (inactive). For `CC(C)OC(=O)NNc1cc(Cl)ccc1Cl`, the growth inhibition was -1% (inactive). In the case of `CC(C)CCC[C@@H](C)[C@H]1CC[C@H]2[C@@H]3CC[C@H]4C[C@H](N)CC[C@]4(C)[C@H]3CC[C@]12C`, the growth inhibition is reported as -2% (inactive). With `O=C1c2ccccc2-c2ccc(N=Cc3ccccc3)cc21` the growth inhibition was -2% (inactive).

Same assay, conditions: S. cerevisiae mlh1 strain growth inhibition; at 3.7 µM; hits give high values
For `COc1ccc2nc3cccc([N+](=O)[O-])c3c(NCCNCCN(C)C)c2c1`, the growth inhibition was -4% (inactive). With `Cc1cccc(/C=N/NC(=S)NC2CCCCC2)n1` the growth inhibition was -4% (inactive). In the case of `COC(=O)C(=O)c1c(-c2ccc(Cl)c(Cl)c2)[nH]c2[nH]n(-c3ccccc3)c(=O)c2c1=O`, the growth inhibition is reported as -3% (inactive). With `c1ccc([P+](CCN2Cc3ccccc3C2)(c2ccccc2)c2ccccc2)cc1` the growth inhibition was 18% (inactive). With `Cc1cc(C)c2[s+]snc2c1` the growth inhibition was 1% (inactive). With `CC(C)(Br)C(=O)/C=C/c1ccccc1` the growth inhibition was 4% (inactive). In the case of `Cc1ccc(S(=O)(=O)NC(=O)C2C(=O)CC3(CCCCC3)CC2=O)cc1`, the growth inhibition is reported as -11% (inactive). In the case of `NC(=S)N1N=C2c3ccccc3CC[C@H]2[C@@H]1c1ccc(Cl)cc1`, the growth inhibition is reported as 2% (inactive). In the case of `O=[N+]([O-])/C=C/c1cc2ccc3ccccc3c2[nH]1`, the growth inhibition is reported as 50% (inactive). For `O=C1C(=C2CCCC2)CCC1CN1CCCCC1` (configuration not stated), the growth inhibition was 0% (inactive). In the case of `OC(CC(O)(C(F)(F)F)C(F)(F)F)c1ccc(C(O)CC(O)(C(F)(F)F)C(F)(F)F)cc1` (configuration not stated), the growth inhibition is reported as 11% (inactive). For `COc1cc2c(cc1OC)[C@@H](Nc1ccc(C#N)cc1)C1COC(=O)[C@@H]1C2c1cc(OC)c(O)c(OC)c1` (some centres not stated), the growth inhibition was 9% (inactive). With `O=c1cccccc1[O-].O=c1cccccc1[O-].O=c1cccccc1[O-].[Eu+3]` the growth inhibition was -1% (inactive). In the case of `O=C1c2ccccc2C(=O)c2sc(Nc3ccccc3Cl)nc21`, the growth inhibition is reported as -6% (inactive). For `NC(CCCCCCCCCCCCC(N)C(=O)c1ccccc1)C(=O)c1ccccc1` (configuration not stated), the growth inhibition was -10% (inactive). In the case of `CC1=C(C)C(=O)C2=C(OCCO2)C1=O`, the growth inhibition is reported as -3% (inactive). With `c1ccc(-c2cc(C3CO3)c3ccccc3n2)cc1` (configuration not stated) the growth inhibition was -1% (inactive). With `S=C1C(=Nc2ccccc2)N(c2ccccc2)/C(=N\c2ccccn2)N1c1ccccc1` the growth inhibition was -2% (inactive). In the case of `CCC(OC(C)=O)C1CC(C(C)C)CCC1C` (configuration not stated), the growth inhibition is reported as 1% (inactive). In the case of `CC(C)=CCc1c2c(c(O)c3c(=O)c(-c4ccc(O)c(O)c4)coc13)C=CC(C)(C)O2`, the growth inhibition is reported as 14% (inactive). With `O=C(NC(N1CCN(c2cc3c(cc2F)c(=O)c(C(=O)O)cn3C2CC2)CC1)(C(F)(F)F)C(F)(F)F)c1ccccc1` the growth inhibition was -2% (inactive). In the case of `Fc1cc(F)c(F)c(S)c1F`, the growth inhibition is reported as -27% (inactive). For `COc1ccc2cc3c4cc5c(cc4cc[n+]3cc2c1OC)OCO5`, the growth inhibition was 31% (inactive). In the case of `CCCCCCCCNCCCCCCCC`, the growth inhibition is reported as 20% (inactive). With `Nc1cc(Cl)ccc1Nc1ccccc1` the growth inhibition was -70% (inactive). With `O=C(/C(=C/c1ccc(O)cc1)c1ccccc1)c1ccccc1` the growth inhibition was 24% (inactive). In the case of `O=Cc1ccccc1C=O`, the growth inhibition is reported as -5% (inactive). For `C1=CCN([B-](c2ccccc2)[C+]2CCCCC2)C=C1`, the growth inhibition was -2% (inactive). With `CC/C(=C(\c1ccccc1)c1ccc(OCC[N+](C)(C)C)cc1)c1ccccc1` the growth inhibition was 70% (active). In the case of `O=S(=O)(c1cccc(C(F)(F)F)c1)N1c2ccccc2-n2cccc2C1c1cccnc1` (configuration not stated), the growth inhibition is reported as -15% (inactive). With `Nc1ccc2c(c1)C(=O)c1c(F)cccc1-2` the growth inhibition was -4% (inactive). In the case of `CN(C)/C(=N/C(=S)Nc1ccccc1)SCc1ccccc1`, the growth inhibition is reported as 0% (inactive). For `CCN(CC)C(=S)N/N=C(\C)c1ccccc1O`, the growth inhibition was 25% (inactive). With `CC(C)OC(=O)NNc1cc(Cl)ccc1Cl` the growth inhibition was 8% (inactive). In the case of `CC(C)CCC[C@@H](C)[C@H]1CC[C@H]2[C@@H]3CC[C@H]4C[C@H](N)CC[C@]4(C)[C@H]3CC[C@]12C`, the growth inhibition is reported as -2% (inactive). For `O=C1c2ccccc2-c2ccc(N=Cc3ccccc3)cc21`, the growth inhibition was -8% (inactive).
